# Reference: PubChem BioAssay (NCATS)
# Values joined by “and” are separate entries in the source; they are usually repeats but may differ in a detail not shown here. Equal values may be shown once. Inconclusive results are not listed. Where a call stands in place of a potency, no number is given. Active and inactive are the calls of the source. Unless noted, calls follow the shape of the dose curve; as a rule, active = well fitted curve in the direction sought with a large enough effect; inconclusive = small, poorly fitted or top-dose-only effect, or another doubt; inactive = no such curve, though single readings can be large; an effect the other way counts as inactive or inconclusive.
# Assays:
# [1] = Cell Viability - N2a (AID 540); conditions: N2a mouse neuroblastoma cell viability; activity change, negative = cytotoxicity: at 92.2 µM (top of the series);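 also: cells exposed to compound for 40 h at 37 °C; nearly all actives have a fitted effect of over 45% in size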
# How it was run: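 Luminescent ATP signal (CellTiter-Glo, 20 min at room temperature) served as the viability read-out after N2a cells were treated with compounds for 40 hours at 37 °C. Concentration-response data were fitted to the Hill equation for AC50.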
# [2] = Cell Viability - HUV-EC-C (AID 542); also: nearly all actives have a fitted effect of over 35% in size
# How it was run: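 qHTS cytotoxicity: HUV-EC-C, 1000 cells/well, 5 hr settle, compound 40 hr 37 °C, CellTiter-Glo, luminescence. AC50 via Hill equation.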
# [3] = MultiTox-Fluor Cytotoxicity Assay - LYMP1-002 - Dead Cells (AID 960); also: nearly all actives have a fitted effect of over 60% in size
# How it was run: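 LYMP1-002 cells 2500/well; 5 hr 37 C pre-incubation; compound 16 hr 37 C; MultiTox-Fluor reagent 60 min RT; dead-cell fluor Ex/Em 485/520. Norm. to DMSO (0%) vs 15 uM tetraoctylammonium bromide (100%); Hill AC50.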
# [4] = Cell Viability - LYMP2-005 (AID 967)
# How it was run: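 CellTiter-Glo luminescence (cellular ATP) read-out; LYMP2-005 lymphoblastoid cells, 2500/well, 5 h pre-incubation, then 24 h compound exposure at 37 C in complete medium. Tetraoctylammonium bromide positive control; AC50 by standard Hill fit.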
# [5] = molecular target: Estrogen receptor (Homo sapiens) (UniProt P03372); test: qHTS assay for small molecule agonists of estrogen receptor alpha signaling (AID 588514; calls by dose curve; also: nearly all actives have a fitted effect of over 70% in size)
# How it was run: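 Cells were plated at 5000/well, incubated 4 hrs at 37 C, dosed with compound titration series, incubated 18 hrs at 37 C, loaded with CCF4 dye for 2 hrs at RT, then fluorescence was read.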
# [6] = molecular target: Bile acid receptor (Homo sapiens) (UniProt Q96RI1); test: qHTS assay for small molecule agonists of farnesoid X receptor signaling (AID 588527; calls by dose curve); conditions: HEK293T FXR-UAS-bla, beta-lactamase ratio, 16 h; stronger effect = higher value
# How it was run: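 Quantitative HTS used FXR-UAS-bla HEK293T cells with 16 h compound incubation at 37 C. EC50 values came from concentration-response curves normalized to chenodeoxycholic acid.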
# [7] = molecular target: Glucocorticoid receptor (Homo sapiens) (UniProt P04150); test: qHTS assay for small molecule antagonists of glucocorticoid receptor signaling (AID 588533; active = well fitted inhibition curve with a large enough effect in the signal ratio, with a control signal flat, not every such curve was filed as active; the % refers to the signal ratio)
# How it was run: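 Antagonist-mode qHTS: compound titrations added to GRE-bla HeLa cells, then dexamethasone 2 nM final; 18 h, 37 C. CCF4 FRET fluorescence normalized to dexamethasone and DMSO; IC50 from Hill fit.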
# [8] = molecular target: Peroxisome proliferator-activated receptor delta (Homo sapiens) (UniProt Q03181); test: qHTS assay for small molecule agonists of peroxisome proliferator-activated receptor delta signaling (AID 588534; calls by dose curve)
# How it was run: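 Fluorescence from CCF4 substrate cleavage by beta-lactamase reporter, read 2 hrs at RT, measured agonist activity. Compounds were tested with 18 hrs exposure at 37 C. Concentration-response data fitted to Hill equation.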
# [9] = qHTS assay for small molecule antagonists of peroxisome proliferator-activated receptor delta signaling (AID 588535; active = well fitted inhibition curve with a large enough effect in the signal ratio, with a control signal flat, not every such curve was filed as active; the % refers to the signal ratio;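 as to max response: cells co-treated with a PPAR-delta agonist as stimulator during compound exposure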); conditions: HEK293T PPARd-UAS-bla, beta-lactamase FRET ratio, 18 h; 460 nm channel
# How it was run: (§1)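 Antagonist-mode beta-lactamase reporter (GeneBLAzer PPAR-delta-UAS-bla) in HEK293T cells, 2% charcoal/dextran FBS, 4000 cells/well. Compound titrations, 18 h at 37 C; CCF4 ratio read, IC50 and efficacy from Hill fits.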
# [10] = molecular target: Peroxisome proliferator-activated receptor delta (Homo sapiens) (UniProt Q03181); test: as above
# How it was run: as §1
# [11] = molecular target: Peroxisome proliferator-activated receptor gamma (Homo sapiens) (UniProt P37231); test: qHTS assay for small molecule agonists of peroxisome proliferator-activated receptor gamma signaling (AID 588536; active = well fitted curve in the direction sought with a large enough effect in the signal ratio, with a control signal flat, not every such curve was filed as active; the % refers to the signal ratio)
# How it was run: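 HEK293 UAS-bla reporter line, 1% charcoal/dextran FBS; titration, 16 h, 37 C; CCF4 loading 2 h RT; fluorescence 460/530 nm. Normalized to rosiglitazone 2 uM = 100%, DMSO = 0%.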
# [12] = molecular target: Vitamin D3 receptor (Homo sapiens) (UniProt P11473); test: qHTS assay for small molecule antagonists of vitamin D receptor signaling (AID 588541; calls by dose curve;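 also: receptor activated by calcitriol during compound treatment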)
# How it was run: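 VDR-UAS-bla HEK293T cells in 2% charcoal-stripped FBS were stimulated with 1-alpha,25-dihydroxyvitamin D3 (3 nM final) plus compound for 16 h at 37 C. The beta-lactamase CCF4 readout was normalized to 50 nM agonist and DMSO, and Hill fits gave IC50.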
# [13] = molecular target: Vitamin D3 receptor (Homo sapiens) (UniProt P11473); test: qHTS assay for small molecule agonists of vitamin D receptor signaling (AID 588543; calls by dose curve)
# How it was run: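 GeneBLAzer VDR-UAS-bla HEK293T cells in 2% charcoal-stripped FBS medium were dosed with compound titrations for 16 h at 37 °C; CCF4 β-lactamase readout (405 nm ex, 460/530 nm em). EC50 and efficacy from Hill fits, normalized to 50 nM calcitriol (100%) and DMSO (0%).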
# [14] = qHTS assay for small molecule activators of the nuclear factor-kappa B (NF-kB) signaling pathway (AID 651749; active = well fitted activation curve with a large enough effect in the signal ratio; the % refers to the signal ratio); conditions: NF-kB-bla ME-180 cells, beta-lactamase FRET ratio, 16 h; stronger effect = higher value
# How it was run: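 NF-kB-bla ME-180 cells carrying a beta-lactamase reporter under an NF-kB response element, 2,000 cells/well, exposed to compound for 16 hr at 37C; FRET-based beta-lactamase fluorescence read-out of pathway activation.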
# [15] = Cell Viability - H-4-II-E (AID 543); also: nearly all actives have a fitted effect of over 35% in size
# How it was run: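 Luminescent ATP signal (CellTiter-Glo) served as the viability read-out, with cytotoxicity seen as a concentration-dependent ATP drop. Cells were treated for 40 hours in complete medium. AC50 values derive from Hill-equation modelling.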
# [16] = MultiTox-Fluor Cytotoxicity Assay - LYMP1-001 - Live Cells (AID 947)
# [17] = Cell Viability - LYMP1-002 - Assay at 40 hr (AID 994); also: nearly all actives have a fitted effect of over 60% in size
# How it was run: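 Luminescent ATP signal served as the viability readout, with decreases taken as toxicity. Cells were treated with compounds across a concentration range for 40 hours at 37 C, and AC50 values came from standard Hill modeling.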
# [18] = molecular target: Peroxisome proliferator-activated receptor gamma (Homo sapiens) (UniProt P37231); test: qHTS assay for small molecule antagonists of peroxisome proliferator-activated receptor gamma signaling (AID 588537; active = well fitted inhibition curve with a large enough effect in the signal ratio, with a control signal flat, not every such curve was filed as active; the % refers to the signal ratio;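 also: reporter cells co-stimulated with 50 nM rosiglitazone agonist during compound treatment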)
# How it was run: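 PPARγ-UAS-bla HEK293 cells (3000/well) in 1% charcoal/dextran-stripped FBS are treated with compound, then stimulated with 50 nM rosiglitazone for 16 h at 37 °C. Read-out is CCF4 β-lactamase fluorescence after 2 h at RT. IC50 comes from Hill fits normalised to rosiglitazone and DMSO.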
# [19] = qHTS assay for small molecule agonists of the antioxidant response element (ARE) signaling pathway (AID 651741; active = well fitted activation curve with a large enough effect in the signal ratio; the % refers to the signal ratio; also: potency is read from the fitted curve at half-maximal effect)
# How it was run: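 CellSensor ARE-bla HepG2 cells (2,000/well) carrying ARE-driven beta-lactamase, exposed 16 h at 37 C. LiveBLAzer B/G FRET substrate added for 2 h at room temperature; fluorescence intensity read.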
# [20] = molecular target: Glucocorticoid receptor (Homo sapiens) (UniProt P04150); test: qHTS assay for small molecule agonists of glucocorticoid receptor signaling (AID 588532; active = well fitted curve in the direction sought with a large enough effect in the signal ratio, with a control signal flat; the % refers to the signal ratio); conditions: HeLa MMTV-bla, beta-lactamase ratio, agonist, 18 h; stronger effect = higher value; percent of dexamethasone control, DMSO zero
# How it was run: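 Cells were plated and rested 3-5 h at 37 C, compounds were added in titration and incubated 18 h, then CCF4 substrate was loaded for 2 h at RT before reading blue/green fluorescence. EC50 came from Hill-equation fitting.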
# Sequence of Bile acid receptor (Homo sapiens) (Q96RI1 whole entry, looked up): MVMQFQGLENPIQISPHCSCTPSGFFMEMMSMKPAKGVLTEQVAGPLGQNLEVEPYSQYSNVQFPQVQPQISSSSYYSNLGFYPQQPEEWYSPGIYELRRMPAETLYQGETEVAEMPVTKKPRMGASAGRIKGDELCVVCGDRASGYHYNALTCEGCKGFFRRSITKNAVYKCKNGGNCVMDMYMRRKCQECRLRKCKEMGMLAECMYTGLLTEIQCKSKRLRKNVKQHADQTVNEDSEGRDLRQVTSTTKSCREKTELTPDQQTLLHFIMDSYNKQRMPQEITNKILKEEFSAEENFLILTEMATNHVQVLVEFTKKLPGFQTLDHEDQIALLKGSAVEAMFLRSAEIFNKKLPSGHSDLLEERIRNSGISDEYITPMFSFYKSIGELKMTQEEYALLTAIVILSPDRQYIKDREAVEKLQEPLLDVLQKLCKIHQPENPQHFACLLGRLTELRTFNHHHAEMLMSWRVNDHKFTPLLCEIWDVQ
# Sequence of Peroxisome proliferator-activated receptor delta (Homo sapiens) (Q03181 whole entry, looked up): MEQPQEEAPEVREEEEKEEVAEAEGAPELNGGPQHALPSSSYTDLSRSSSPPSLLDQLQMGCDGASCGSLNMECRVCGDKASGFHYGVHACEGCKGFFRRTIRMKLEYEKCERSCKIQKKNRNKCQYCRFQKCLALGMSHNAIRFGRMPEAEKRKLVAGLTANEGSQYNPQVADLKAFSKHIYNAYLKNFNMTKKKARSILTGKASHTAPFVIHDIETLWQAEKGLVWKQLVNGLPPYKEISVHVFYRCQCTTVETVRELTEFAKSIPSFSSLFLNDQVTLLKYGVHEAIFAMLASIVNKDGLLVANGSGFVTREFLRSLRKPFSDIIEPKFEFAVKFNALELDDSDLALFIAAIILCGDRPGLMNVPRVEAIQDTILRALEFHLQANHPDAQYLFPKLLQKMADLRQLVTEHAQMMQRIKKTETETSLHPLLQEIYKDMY
# Sequence of Peroxisome proliferator-activated receptor gamma (Homo sapiens) (P37231 whole entry, looked up): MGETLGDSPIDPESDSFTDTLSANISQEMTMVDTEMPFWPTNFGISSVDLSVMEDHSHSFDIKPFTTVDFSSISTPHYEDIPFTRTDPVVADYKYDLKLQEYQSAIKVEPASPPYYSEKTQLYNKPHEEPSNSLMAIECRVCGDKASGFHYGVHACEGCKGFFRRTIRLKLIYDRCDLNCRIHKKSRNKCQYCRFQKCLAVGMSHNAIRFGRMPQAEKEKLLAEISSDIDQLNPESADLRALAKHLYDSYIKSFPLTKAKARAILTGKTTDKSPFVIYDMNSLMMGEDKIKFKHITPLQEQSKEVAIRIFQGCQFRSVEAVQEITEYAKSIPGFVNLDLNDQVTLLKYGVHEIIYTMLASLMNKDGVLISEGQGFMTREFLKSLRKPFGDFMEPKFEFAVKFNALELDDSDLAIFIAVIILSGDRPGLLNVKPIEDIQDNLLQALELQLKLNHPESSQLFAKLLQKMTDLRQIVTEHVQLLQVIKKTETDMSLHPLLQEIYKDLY
# Sequence of Estrogen receptor (Homo sapiens) (P03372 whole entry, looked up): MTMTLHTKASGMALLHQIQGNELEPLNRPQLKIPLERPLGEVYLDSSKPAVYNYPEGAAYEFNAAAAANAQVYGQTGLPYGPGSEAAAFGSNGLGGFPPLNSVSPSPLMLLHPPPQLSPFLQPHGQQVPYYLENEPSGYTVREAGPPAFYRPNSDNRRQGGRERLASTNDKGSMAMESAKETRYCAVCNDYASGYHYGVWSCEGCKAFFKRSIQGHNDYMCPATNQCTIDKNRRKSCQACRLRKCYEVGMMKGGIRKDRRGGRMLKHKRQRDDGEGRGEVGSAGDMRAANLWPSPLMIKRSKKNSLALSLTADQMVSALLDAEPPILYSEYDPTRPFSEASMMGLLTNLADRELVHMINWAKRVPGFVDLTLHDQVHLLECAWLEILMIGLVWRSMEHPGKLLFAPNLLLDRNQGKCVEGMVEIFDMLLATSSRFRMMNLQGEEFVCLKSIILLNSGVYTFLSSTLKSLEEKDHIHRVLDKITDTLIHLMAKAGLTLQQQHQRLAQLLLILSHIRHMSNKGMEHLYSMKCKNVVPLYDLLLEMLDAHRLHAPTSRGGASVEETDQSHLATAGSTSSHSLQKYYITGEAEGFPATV
# Sequence of Glucocorticoid receptor (Homo sapiens) (P04150 whole entry, looked up): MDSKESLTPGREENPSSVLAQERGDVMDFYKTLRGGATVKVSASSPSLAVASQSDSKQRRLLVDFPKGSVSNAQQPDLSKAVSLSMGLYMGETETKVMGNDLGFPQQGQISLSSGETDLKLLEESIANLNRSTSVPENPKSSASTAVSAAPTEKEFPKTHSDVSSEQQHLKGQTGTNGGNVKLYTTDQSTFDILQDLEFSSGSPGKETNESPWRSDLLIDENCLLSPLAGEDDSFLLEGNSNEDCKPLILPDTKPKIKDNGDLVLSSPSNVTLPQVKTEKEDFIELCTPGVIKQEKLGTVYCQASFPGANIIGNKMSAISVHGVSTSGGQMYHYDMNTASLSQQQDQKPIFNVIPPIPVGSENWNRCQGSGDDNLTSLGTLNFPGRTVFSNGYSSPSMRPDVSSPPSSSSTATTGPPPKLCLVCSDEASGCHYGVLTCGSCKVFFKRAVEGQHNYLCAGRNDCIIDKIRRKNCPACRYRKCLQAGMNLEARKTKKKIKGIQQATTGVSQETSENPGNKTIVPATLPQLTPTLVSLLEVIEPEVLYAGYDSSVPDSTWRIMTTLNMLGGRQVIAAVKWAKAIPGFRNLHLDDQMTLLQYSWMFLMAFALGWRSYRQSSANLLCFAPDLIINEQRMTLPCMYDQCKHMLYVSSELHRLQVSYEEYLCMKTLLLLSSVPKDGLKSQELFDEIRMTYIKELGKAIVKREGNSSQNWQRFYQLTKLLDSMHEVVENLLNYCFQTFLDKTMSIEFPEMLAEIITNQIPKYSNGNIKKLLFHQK
# Sequence of Vitamin D3 receptor (Homo sapiens) (P11473 whole entry, looked up): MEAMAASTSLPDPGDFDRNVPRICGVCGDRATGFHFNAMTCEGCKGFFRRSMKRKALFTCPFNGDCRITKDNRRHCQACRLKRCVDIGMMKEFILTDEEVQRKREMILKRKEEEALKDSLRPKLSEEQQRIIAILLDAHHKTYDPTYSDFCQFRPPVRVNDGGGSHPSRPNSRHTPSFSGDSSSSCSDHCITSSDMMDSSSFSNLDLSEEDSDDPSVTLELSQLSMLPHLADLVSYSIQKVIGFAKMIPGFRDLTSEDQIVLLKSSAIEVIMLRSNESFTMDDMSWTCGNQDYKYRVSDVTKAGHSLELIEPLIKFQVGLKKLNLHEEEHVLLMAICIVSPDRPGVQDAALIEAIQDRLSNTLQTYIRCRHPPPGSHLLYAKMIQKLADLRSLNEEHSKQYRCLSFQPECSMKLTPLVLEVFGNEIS
Structure (SMILES),Potency [1],Potency [2],Potency [3],Potency [4],Potency [5],activation [6],outcome [7],outcome [8],max response [9],outcome [10],outcome [11],outcome [12],outcome [13],activation [14],Potency [15],outcome [16],Potency [17],Potency [18],Potency [19],activation [20]
Nc1ncc([N+](=O)[O-])s1,inactive,inactive,inactive,inactive,inactive,-2.74% (inactive),inactive,inactive,30.2%,inactive,inactive,inactive,inactive,0.765% (inactive),,,,,,
CC(C)(Cl)Cl,inactive,inactive,inactive,,,,,,-19.4%,inactive,inactive,inactive,inactive,0.397% (inactive),inactive,inactive,inactive,inactive,inactive,
CCN(CC)CCO,inactive,inactive,inactive,,,,inactive,inactive,24%,inactive,inactive,,,-0.22% (inactive),inactive,,inactive,inactive,inactive,6.4% (inactive)
C=CCBr,inactive,inactive,,inactive,inactive,-2.82% (inactive),,,,,,inactive,inactive,,,inactive,inactive,,inactive,0.974% (inactive)
Nc1cc(Cl)cc(C(=O)O)c1Cl,inactive,inactive,inactive,inactive,,,,inactive,-17.7% and 9.43%,inactive,inactive,,inactive,,,inactive,inactive,inactive,,
C/C=C/C=O,inactive,,inactive,inactive,,,,,,,inactive,inactive,inactive,0.438% (inactive),inactive,inactive,inactive,inactive,,3.01% (inactive)
NNC(N)=S,inactive,,inactive,,inactive,-2.79% (inactive),,inactive,,,inactive,inactive,inactive,0.227% (inactive),inactive,inactive,,inactive,,0.137% (inactive)
Cc1ccc(N)cc1N,inactive,inactive,,inactive,inactive,0.164% (inactive) and -1.15% (inactive),inactive,inactive,0.381% and -13.2%,inactive,,,inactive,-0.705% (inactive) and -3.37% (inactive),inactive,inactive,,inactive,,-6.12% (inactive) and -1.93% (inactive)
COc1ccccc1N,inactive,inactive,inactive,,,,,,,,,,,,,,inactive,inactive,,
O=C(O)C(Cl)Br (stereo not drawn),inactive,,inactive,inactive,,-0.167% (inactive),,inactive,33.1%,inactive,inactive,inactive,inactive,,inactive,inactive,inactive,,33.5 µM (active),5.56% (inactive)
c1ccc(C2CO2)cc1 (stereo not drawn),inactive,inactive,inactive,inactive,,,inactive,inactive,-22%,inactive,inactive,inactive,inactive,,,inactive,inactive,inactive,inactive,9.49% (inactive)
ClC(Cl)c1ccccc1,inactive,,inactive,,inactive,,inactive,inactive,17.7%,inactive,inactive,inactive,,,inactive,inactive,inactive,,inactive,-0.105% (inactive)
CCC[N+](=O)[O-],inactive,inactive,inactive,inactive,,2.98% (inactive),,inactive,-21.5%,inactive,inactive,inactive,,-0.704% (inactive),,inactive,inactive,inactive,,
S=C1NCCN1,inactive,inactive,inactive,inactive,,,,,,,,inactive,inactive,,inactive,,inactive,inactive,,
Clc1ccc(Cl)c(Cl)c1,inactive,inactive,,,,,,inactive,-17.8% and 7%,inactive,inactive,inactive,inactive,,inactive,inactive,,inactive,inactive,
CC1CC(=O)O1 (stereo not drawn),inactive,inactive,inactive,,,-1.6% (inactive),inactive,inactive,2.28%,inactive,inactive,,inactive,,inactive,inactive,inactive,inactive,inactive,4.16% (inactive)
CCCCOC(C)=O,inactive,inactive,inactive,,inactive,1.21% (inactive),,inactive,21.2%,inactive,,,,-1.17% (inactive),,inactive,inactive,inactive,inactive,
Cc1ccc(N)cc1Cl,inactive,inactive,inactive,,inactive,,,,,,inactive,inactive,inactive,,inactive,inactive,inactive,inactive,,
O=[N+]([O-])c1cccc2c([N+](=O)[O-])cccc12,inactive,inactive,,inactive,,,inactive,inactive,-9.5%,inactive,inactive,,,,,inactive,,,4.73 µM (active),-1.31% (inactive)
O=C(O)CCl,,inactive,inactive,inactive,,,,,,,inactive,inactive,inactive,,inactive,inactive,inactive,inactive,42.2 µM (active),1.7% (inactive)
